# Assay outcomes deposited in PubChem by National Center for Advancing Translational Sciences (NCATS).
# Rab9 prom act: qHTS Assay for Rab9 Promoter Activators; Huh7 Rab9 promoter-luciferase reporter, luminescence, 24 h; Potency, µM (doses to about 9.22 µM), for inactives: at the highest dose activation, negative = inhibition, usual class: activators; actives 2.8% (n = 320,000); AID 485297, 2010; further: % of control where 0% means no effect; nearly all actives have a fitted effect of over 60% in size
#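 Luciferase signal after 10 min detection reagent at ambient indicates Rab9 promoter upregulation; stably transfected Huh7 cells were treated 24 h with compound in DMSO at 37 °C, 5% CO2.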
# SMN2 splice enh: qHTS Assay for Enhancers of SMN2 Splice Variant Expression; HEK293 SMN2-luciferase splicing reporter, luminescence, 30-36 h; Potency, µM (highest dose often 46.1 µM), inactives show at the top dose activity change, positive = activation, most hits filed as activators; actives 2.8% (n = 210,000); further: % of control where 0% means no effect; nearly all actives have a fitted effect of over 55% in size
#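 HEK293 cells carry an SMN2 […]–luciferase reporter in which exon 7 inclusion puts luciferase in frame. Cells were plated 10-12 h before compound addition, then incubated 30-36 h at 37C. ONE-Glo luminescence was read; sodium butyrate at 4.5 mM final served as control.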
# ELG1 genotox: qHTS screen for small molecules that induce genotoxicity in human embryonic kidney (HEK293T) cells expressing luciferase-tagged ELG1. HEK293T ELG1-luciferase reporter, luminescence, 16 h. AID 504466, 2011. actives 1.3% (n = 330,000). Potency, µM (top dose mostly 46 µM), for inactives: top-dose activity change, positive = activation, usual class: activators; further: % of control where 0% means no effect; nearly all actives have a fitted effect of over 60% in size
#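 HEK293T cells expressing luciferase-tagged ELG1 were treated with compound or DMSO for 16 hr at 37°C. Luciferase activity was then read after 30 min with ONE-Glo at room temperature; rising signal flags genetic stress.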
# KinaseGlo FLuc: Counterscreen for Luciferase (Kinase-Glo TM) Inhibition; Luciferin 4-monooxygenase (Photuris pensylvanica), Q27757; Kinase-Glo luciferase, ATP luminescence, 8 min; Potency, µM (doses to about 38.3 µM), inactives show top-dose activity change, negative = inhibition, actives largely listed as inhibitors; actives 0.28% (n = 200,000); AID 1379, 2008; further: on the % scale 0 is the no-effect control and ±100 the full control effect; nearly all actives have a fitted effect of over 60% in size
#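 Kinase-Glo luciferase light output from ATP and luciferin was measured with 10 uM ATP, within the enzyme's linear range. Buffer: 50 mM imidazole pH 7.2, 50 mM KCl, 7 mM MgCl2, 0.01% Tween 20, 0.05% BSA; luminescence read after 8 min at ambient temperature.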
# FLuc modulator: qHTS profiling assay for firefly luciferase inhibitor/activator using purifed enzyme and Km concentrations of substrates (counterscreen for miR-21 project) | actives 6.9% (n = 360,000) | Luciferin 4-monooxygenase (Photinus pyralis), P08659 | Potency, µM (doses to about 57.5 µM), for the others: at the highest dose activity change, negative = inhibition, actives largely listed as inhibitors | purified FLuc, Km substrates, luminescence inhibition;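 further: plate controls were vehicle for no effect and reference inhibitor for full effect; nearly all actives have a fitted effect of over 55% in size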
# Target sequence (P08659 whole entry, looked up): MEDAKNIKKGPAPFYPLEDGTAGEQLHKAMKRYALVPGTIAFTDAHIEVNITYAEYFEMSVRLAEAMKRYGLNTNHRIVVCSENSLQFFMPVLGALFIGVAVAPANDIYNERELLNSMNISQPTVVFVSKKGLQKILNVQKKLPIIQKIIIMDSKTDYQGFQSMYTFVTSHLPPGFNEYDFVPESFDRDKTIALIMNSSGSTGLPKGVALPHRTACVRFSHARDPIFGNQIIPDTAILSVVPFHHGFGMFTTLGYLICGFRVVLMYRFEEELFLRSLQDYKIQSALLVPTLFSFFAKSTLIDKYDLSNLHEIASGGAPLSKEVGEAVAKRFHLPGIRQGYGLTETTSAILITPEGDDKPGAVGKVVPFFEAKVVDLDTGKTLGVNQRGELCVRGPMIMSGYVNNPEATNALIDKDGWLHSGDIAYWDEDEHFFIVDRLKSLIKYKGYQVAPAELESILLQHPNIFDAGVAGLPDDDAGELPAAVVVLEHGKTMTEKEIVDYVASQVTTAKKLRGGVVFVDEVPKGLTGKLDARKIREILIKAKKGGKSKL
#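 Purified P. pyralis luciferase (10nM final) with 10uM D-luciferin and 10uM ATP (Km levels) in 50mM Tris acetate pH 7.5, 10mM Mg acetate, 0.01% Tween-20, 0.05% BSA; qHTS 6-point titration, ~60 µM downward; luminescence read.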
# NPC1 prom act: qHTS Assay for NPC1 Promoter Activators; Huh7 NPC1 promoter luciferase reporter, 24 h; Potency, µM (doses to about 9.22 µM), for the others: top-dose activation, actives largely listed as activators; actives 2.4% (n = 320,000); further: % of control where 0% means no effect; nearly all actives have a fitted effect of over 60% in size
#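 Compounds in DMSO were transferred onto Huh7 NPC1-luciferase reporter cells pre-incubated 2 h; after 24 h at 37 °C, Amplite reagent was dispensed and luminescence recorded 10 min later.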
# * marks the source's active call; other numbers are inactive results; ? = inconclusive; nt = not tested or not shown; [ ] = dose if it differs, or a comment. Shown are actives, neighbours in structure and some others; about 7.5% of the full set was active somewhere. The call rests on the fitted dose curve; in most records, active means well fitted curve in the direction sought with a large enough effect; inconclusive means small, poorly fitted or top-dose-only effect, or another doubt; inactive means no such curve, though single readings can be large; an effect the other way counts as inactive or inconclusive. Potency means the concentration at half of the fitted maximal effect.
SMILES,Rab9 prom act,SMN2 splice enh,ELG1 genotox,KinaseGlo FLuc,FLuc modulator,NPC1 prom act
C[C@@H]1[C@H]2CC[C@@H]3[C@@H]4CC=C5C[C@@H](N(C)C)CC[C@]5(C)[C@@H]4CC[C@@]32CN1C,nt,-19%[20.6 µM],nt,-3%[17.1 µM],nt,nt
Cc1cnc(NC(=O)COc2cccc3c2OC(C)(C)C3)s1,-1%,20µM*,-3%,0%,-4%,-2%
Cc1ccc(NC(=O)c2cc(C)on2)cc1,1.4µM*,nt,?,nt,6.7µM*,1.4µM*
Cc1nnc(SCC(=O)c2ccc(Cl)cc2)n(N)c1=O,1µM*,5µM*,16%,0%,2%,0.79µM*
CC(=O)N[C@@H](Cc1c[nH]c2ccccc12)C(=O)OCc1cc(C(F)(F)F)cc(C(F)(F)F)c1,1%[46.1 µM],8%,-6%,-2%,-7%,3%[46.1 µM]
Cc1ccc(/C=N/NC(=O)c2ccc(C(=O)N/N=C/c3ccc(C)s3)o2)s1,-1%,1%,10%,-3%,?,6%
OCCOCCNc1ncnc2c1cnn2-c1ccc(Cl)cc1,0.89µM*,-9%,0%,-3%,9.5µM*,1.1µM*
Cc1cc(C)n(C(=O)COc2ccc([N+](=O)[O-])cc2)n1,-4%,15%,-1%,-4%,2%,-1%
CC(O)c1nc2ccccc2n1Cc1nnc(-c2ccc(Cl)cc2)o1 (stereo unspecified),16%,-25%,11%,-5%,17µM*,8%
CCC/C=C/C(C)O (stereo unspecified),nt,-6%,nt,3%,nt,nt
CC(=O)NN1C(=O)/C(=C/c2ccc(C(C)C)cc2)SC1=S,-2%,-8%,2%,0%,21µM*,3%
Cc1cc(/C([O-])=C(/C(=S)Nc2ccc(F)cc2)[n+]2ccccc2)c(C)n1-c1ccc(F)cc1,22%,2%,5%,-2%,?,11%
CN(C(=O)Nc1cnc2ccccc2c1)c1ccccc1,2.8µM*,?,?,2%,?,?
O=C(COC(=O)c1nc(Cl)ccc1Cl)NNC(=O)c1cccs1,-5%,nt,1%,nt,1%,-1%
COCc1cc(=O)n2[nH]c(-c3cccc(Br)c3)cc2n1,22%,?,11µM*,-1%,?,29%
CCOC(=O)N1CCN(C(=O)CNC(=O)c2nn(-c3ccc(OC)c(Cl)c3)c(=O)c3ccccc23)CC1,19%,nt,1%,nt,4.8µM*,6%
N/C(=N\OC(=O)c1cccs1)c1cccnc1,0%,nt,?,nt,8.5µM*,1%
CCN(CC)C(=O)c1cc([N+](=O)[O-])cc2c1-c1ccc([N+](=O)[O-])cc1C2=C(C#N)C#N,6%,nt,9%,nt,-18%,-3%
CCCC[C@H](CN[C@@H](CNC)[C@H](C)CC)NCCC12CCC(CC1)C2,-1%,nt,-8%,nt,-1%,2%
O=C1c2cc(Br)ccc2O[C@@H](c2ccc3c(c2)OCO3)[C@@H]1O,nt,18%,nt,1%,nt,nt
CC(=O)c1ccc(OCCCC(=O)Nc2cc(Cl)ccc2-n2cncn2)cc1,-4%,nt,-10%,nt,0%,0%
O=C(Nc1ccc(Nc2ccccc2)cc1)c1ccc(F)cc1,12%,nt,3%,nt,19µM*,16%
C=CCn1cnc2c(sc3nc(C)cc(C)c32)c1=O,19%,nt,?,nt,17µM*,6%
CC(=O)c1ccc(NC(=O)Nc2cccnc2)cc1,?,nt,21µM*,nt,?,2.5µM*
COc1cccc(CNC(=O)c2ccc(C(=O)NCc3cccc(OC)c3)cc2)c1,-3%,nt,?,nt,3%,-1%
SMILES,Rab9 prom act,SMN2 splice enh,ELG1 genotox,KinaseGlo FLuc,FLuc modulator,NPC1 prom act
Cc1ccc(-c2nn(-c3ccccc3)cc2C=O)o1,?,10µM*,?,-2%,3µM*,9%
CC(C)(C)NC(=O)COc1coc(CN2CCN(Cc3ccccc3)CC2)cc1=O,-1%,nt,0%,nt,0%,1%
O=C(Cn1cnc2c(oc3ccccc32)c1=O)Nc1ccc(F)cc1F,nt,nt,nt,nt,-15%,nt
CCOc1ccc(CNC(=O)c2ccc(Sc3ccc(C)cc3)c(N)c2)cc1OC,nt,nt,nt,nt,-19%,nt
COC(=O)[C@H](Cc1ccccc1)NC(=O)c1cc(COc2c(F)cccc2F)on1,?,nt,?,nt,19µM*,?
c1ccc(-c2cc(-c3ccccc3)c3c(n2)-c2ccccc2OC3)cc1,nt,-4%,nt,nt,?,nt
O=C(CCN1CCCC1=O)NC1CCCc2c1cnn2-c1ccc(F)cc1F (stereo unspecified),9%,nt,-2%,nt,-21%,-5%
O=C(NCc1ccc(-c2nc3ccccc3s2)cc1)c1ccc(Br)o1,24%,-21%[1.84 µM],?,-3%,11µM*,14%
Cc1ccc(-c2cc(C(=O)NCCCN3CCOCC3)c3ccccc3n2)cc1,-2%,nt,15%,nt,?,2%
C[C@H](CO)N1C[C@H](C)[C@@H](CN(C)Cc2ccc(-c3ccccc3)cc2)Oc2c(NC(=O)Nc3ccc4c(c3)OCO4)cccc2C1=O,nt,nt,-8%,nt,nt,nt
O=C(CS(=O)(=O)c1ccccc1)c1cc2ccccc2oc1=O,-1%,nt,5%,nt,1.5µM*,1%
O=C(CSc1nnc(-c2ccco2)n1Cc1ccccc1)c1ccccc1,1.4µM*,7%,?,-2%,12µM*,4.5µM*
COc1ccc(CC(=O)Nc2cc(-c3nc4cccnc4s3)ccc2C)cc1,nt,nt,nt,nt,0.67µM*,nt
O=C(Nc1ccccc1)C12CC1/C(=N\O)c1ccccc1O2 (stereo unspecified),nt,-7%,nt,nt,nt,nt
Cc1nc(-c2ccccc2)cs1,0%,15%,0%,-1%,-14%,-4%
Cc1ccc(C(=O)c2coc3ccc(OCC(=O)O)cc23)cc1,3%,?,3%,0%,21µM*,-2%
CC(C)(C)NC(=O)c1cc(-c2ccc3c(c2)OCO3)nc2ccccc12,-5%,nt,1%,nt,17µM*,20%
CN(C)c1ccc(/C=N/NC(=O)COc2ccccc2)cc1,20%,15%,7%,-1%,19µM*,9%
O=C(O)Cn1c(SCc2cccc3ccccc23)nc2ccccc21,-3%,4%,0%,2%,17µM*,-6%
Nc1ccc2oc(-c3ccccn3)nc2c1,?,2.8µM*,?,?,19µM*,?
O=C(NCc1ccc2c(c1)CCO2)Nc1ccccc1,3.2µM*,nt,?,nt,15µM*,3.5µM*
CCOC(=O)c1c(C)[nH]c(C(=O)CSc2nccc(C)n2)c1C,2.8µM*,8.9µM*,?,-1%,?,2.8µM*
CC(/C=N/NC(=O)c1cc(C(C)C)[nH]n1)=C\c1ccccc1,8%,9%,-6%,1%,?,3%
